According to PubChem BioAssay (EPA / NIEHS):
The source made the active and inactive calls. Rule for the calls: active = hit-call score of the fitted dose curve at least 0.9, where 1 is the maximum; inactive = score below 0.9.

How the values were obtained:
[1] = ATG_CRE_CIS: Attagene CIS-FACTORIAL HepG2 Assay for human cAMP Responsive Element (CRE) binding protein 3 (AID 2282926); settings: HepG2 CRE cis-reporter, Attagene multiplexed mRNA; actives raise or lower the signal
Method in brief: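 HepG2 cells transiently transfected with a multiplexed reporter library (CRE-driven unit among them) were dosed for 24 h. Reporter mRNA was quantified by RT-PCR, fluorescent labelling, HpaI digestion and capillary electrophoresis, with bidirectional fitting against DMSO baseline.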

[2] = ATG_DR4_LXR_CIS: Attagene CIS-FACTORIAL HepG2 Assay for human Liver X Receptor (LXR), DR4 submotif (AID 2282929); settings: HepG2 Attagene DR4 cis-reporter, mRNA transcription; actives raise or lower the signal
Method in brief: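 Cells were transfected with multiple reporter transcription units, exposed to chemicals for 24 hours, then lysed for RNA. Reporter mRNA induction was measured by RT-PCR with capillary electrophoresis detection and fitted in both directions relative to DMSO.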

[3] = ATG_AP_2_CIS: Attagene CIS-FACTORIAL HepG2 Assay for human Activator Protein 2 (AP-2) (AID 2282932); settings: HepG2 AP-2 cis-reporter, Attagene transcription factor profiling; actives raise or lower the signal
Method in brief: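 HepG2, transient MRTU transfection, cis-regulated reporters; 24 h compound exposure; RNA isolated, RT-PCR, 6-FAM labelling, HpaI digest, CE fluorescence. DMSO = negative control/baseline, bidirectional fit.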

[4] = ATG_BRE_CIS: Attagene CIS-FACTORIAL HepG2 Assay for human Bone Morphogenetic Protein (BMP) Response Element (BRE) (AID 2282933); settings: HepG2 BMP response element reporter, Attagene transcription factor profiling; actives raise or lower the signal
Method in brief: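 Transient MRTU transfection of human HepG2 liver cells; 24 h compound treatment; total RNA isolated, reverse-transcribed, PCR-amplified, 6-FAM labelled, HpaI-cut, capillary electrophoresis. DMSO = negative control/baseline, bidirectional fit.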

[5] = target: Transcription factor E2F1 (Homo sapiens) (UniProt Q01094); test: ATG_E2F_CIS: Attagene CIS-FACTORIAL HepG2 Assay for human E2F Transcription Factor 1 (AID 2282935); settings: HepG2 Attagene cis-reporter, E2F reporter RNA transcripts; actives raise or lower the signal
Method in brief: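 Cis-element reporter mRNA induction in transiently transfected HepG2, 24 h exposure. Activity fitted in both directions relative to DMSO negative control.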

[6] = ATG_E_Box_CIS: Attagene CIS-FACTORIAL HepG2 Assay for human Enhancer Box (E-box) (AID 2282936); settings: HepG2 E-box cis-reporter transcription, actives raise or lower the signal
Method in brief: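 Cells: HepG2 (human liver), transient MRTU transfection. Exposure 24 h. RNA → oligo(dT) RT → PCR → 6-FAM label → HpaI → CE. Activity fitted both directions relative to DMSO.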

[7] = ATG_M_19_CIS: Attagene CIS-FACTORIAL HepG2 Assay for M19 Transcription Factor (Internal Marker) (AID 2282939); settings: HepG2 Attagene CIS-FACTORIAL M19 internal marker reporter; actives raise or lower the signal
Method in brief: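 Transfect HepG2 with MRTU reporter library → dose chemical, 24 h → isolate total RNA, reverse-transcribe with oligo(dT) → PCR, 6-FAM label, HpaI cut (2 h, 37 C) → capillary electrophoresis. Bidirectional fit vs DMSO.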

[8] = ATG_Ets_CIS: Attagene CIS-FACTORIAL HepG2 Assay for human Erythroblast Transformation Specific (ETS) (AID 2282941); settings: HepG2 ETS cis-reporter transcription, actives raise or lower the signal
Method in brief: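 Human HepG2 hepatoma cells were transiently transfected with promoter-driven reporter constructs and treated for 24 hours. Reporter transcripts were quantified by RT-PCR with fluorescent primer extension; bidirectional curve fitting used DMSO as reference.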

[9] = target: Hepatocyte nuclear factor 3-beta (Homo sapiens) (UniProt Q9Y261); test: ATG_FoxA2_CIS: Attagene CIS-FACTORIAL HepG2 Assay for human Forkhead box A2 (FOXA2) (AID 2282942); settings: HepG2 cis-reporter transcription factor activity, 24 h; actives raise or lower the signal
Method in brief: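 Endogenous transcription factor activity was read in HepG2 cells carrying transiently transfected cis-promoter reporter units. After 24 h dosing, reporter mRNA was quantified by RT-PCR and capillary electrophoresis, and values fitted bidirectionally versus DMSO.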

[10] = ATG_FoxO_CIS: Attagene CIS-FACTORIAL HepG2 Assay for human Forkhead box O (FoxO) (AID 2282943); settings: HepG2 Attagene cis-reporter, FoxO element, mRNA; actives raise or lower the signal
Method in brief: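 HepG2, transient MRTU transfection (cis element, endogenous TFs). Dose 24 h. TriZol RNA → oligo(dT) RT → PCR → 6-FAM primer extension → HpaI cut → CE. Gain/loss vs DMSO.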

[11] = ATG_GATA_CIS: Attagene CIS-FACTORIAL HepG2 Assay for human GATA Binding Protein (AID 2282944); settings: HepG2 GATA cis-element reporter, Attagene multiplex mRNA; actives raise or lower the signal
Method in brief: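 Transient MRTU transfection, HepG2, 24 h compound exposure. Total RNA → oligo(dT) RT → PCR → 6-FAM primer extension → HpaI cut → CE. Bidirectional fit vs DMSO.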

[12] = ATG_M_32_CIS: Attagene CIS-FACTORIAL HepG2 Assay for M32 Transcription Factor (Internal Marker) (AID 2282949); settings: HepG2 Attagene cis-factorial M32 reporter, mRNA; actives raise or lower the signal;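 note: background control marker of the multiplexed CIS panel rather than a real target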
Method in brief: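 Fluorescent capillary electrophoresis peaks of HpaI-digested, FAM-labelled RT-PCR reporter products give the signal. Source: transiently transfected human liver HepG2 cells, 24 h after chemical dosing; bidirectional fitting against DMSO.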

[13] = ATG_PXRE_CIS: Attagene CIS-FACTORIAL HepG2 Assay for human Pregnane X Receptor Element (PXRE) (AID 2282957); settings: HepG2 Attagene CIS-FACTORIAL PXRE reporter, mRNA; actives raise or lower the signal
Method in brief: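 HepG2 cells transiently transfected with cis-regulated multiple reporter transcription units; endogenous factor activity measured as reporter mRNA 24 h after dosing. RT-PCR, fluorescent primer extension, HpaI digestion, capillary electrophoresis; bidirectional fit versus DMSO baseline.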

[14] = ATG_Sox_CIS: Attagene CIS-FACTORIAL HepG2 Assay for human SRY-box transcription factor (SOX) (AID 2282960); settings: HepG2 Attagene cis-factorial SOX reporter, mRNA; actives raise or lower the signal
Method in brief: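 Transient MRTU transfection of HepG2; 24 h compound incubation; TriZol RNA, oligo(dT) RT, PCR, 6-FAM primer extension, HpaI cut, CE. Bidirectional fit, DMSO = baseline.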

[15] = target: Transcription factor Sp1 (Homo sapiens) (UniProt P08047); test: ATG_Sp1_CIS: Attagene CIS-FACTORIAL HepG2 Assay for human Specificity Protein 1 (Sp1) (AID 2282961); settings: HepG2 Sp1 cis-reporter transcription, actives raise or lower the signal
Method in brief: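 Endogenous Sp1 activity was gauged in human liver HepG2 cells bearing transfected reporter units under a cis-regulating promoter. After 24 h dosing, reporter mRNA was quantified by RT-PCR with capillary electrophoresis, and activity fitted bidirectionally versus DMSO.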

[16] = ATG_SREBP_CIS: Attagene CIS-FACTORIAL HepG2 Assay for human Sterol Regulatory Element Binding (SREBP) (AID 2282962); settings: HepG2 Attagene cis-factorial SREBP reporter, mRNA; actives raise or lower the signal
Method in brief: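 mRNA induction of transfected cis-promoter reporters in HepG2 cells, 24 h post-dose. Detection: RT-PCR with 6-FAM-labelled products, HpaI digest, capillary electrophoresis. DMSO served as negative control and baseline.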

[17] = target: Signal transducer and activator of transcription 3 (Homo sapiens) (UniProt P40763); test: ATG_STAT3_CIS: Attagene CIS-FACTORIAL HepG2 Assay for human Signal Transducer and Activator of Transcription 3 (STAT3) (AID 2282963); settings: HepG2, Attagene cis-factorial STAT3 reporter transcription; actives raise or lower the signal
Method in brief: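 Endogenous STAT3-responsive cis-element activity was read in transiently transfected HepG2 cells after 24 h treatment. Reporter transcripts were quantified via RT-PCR and capillary electrophoresis, with DMSO as negative control and bidirectional curve fitting.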

[18] = ATG_TA_CIS: Attagene CIS-FACTORIAL HepG2 Assay for human TA Basal Promoter (AID 2282964); settings: HepG2 Attagene CIS-factorial TA basal promoter reporter; actives raise or lower the signal
Method in brief: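 Read-out: fluorescent reporter-transcript fragments resolved by capillary electrophoresis after RT-PCR and HpaI digestion. Source: HepG2 cells carrying transiently transfected multi-reporter cis constructs, treated 24 h. Endpoint fitted bidirectionally relative to DMSO.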

[19] = ATG_TCF_b_cat_CIS: Attagene CIS-FACTORIAL HepG2 Assay for human T-Cell-Factor with beta-catenin (TCF/b-cat) (AID 2282965); settings: HepG2 TCF/beta-catenin cis-reporter transcription, actives raise or lower the signal
Method in brief: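 Endogenous transcription factor activity is captured through cis-promoter reporter constructs transiently introduced into human HepG2 liver cells. Induced reporter mRNA is measured after 24 h and fitted bidirectionally relative to DMSO.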

[20] = ATG_TGFb_CIS: Attagene CIS-FACTORIAL HepG2 Assay for human Transforming Growth Factor (TGF) (AID 2282967); settings: HepG2 Attagene CIS TGFb reporter, mRNA transcription; actives raise or lower the signal
Method in brief: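 Transient MRTU transfection of HepG2 (FuGene 6). Dose 24 h. TriZol RNA, oligo(dT) RT, PCR, 6-FAM primer extension, HpaI cut, CE. Bidirectional fit, DMSO = baseline.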

Chain of Transcription factor Sp1 (Homo sapiens) (P08047 whole entry, looked up): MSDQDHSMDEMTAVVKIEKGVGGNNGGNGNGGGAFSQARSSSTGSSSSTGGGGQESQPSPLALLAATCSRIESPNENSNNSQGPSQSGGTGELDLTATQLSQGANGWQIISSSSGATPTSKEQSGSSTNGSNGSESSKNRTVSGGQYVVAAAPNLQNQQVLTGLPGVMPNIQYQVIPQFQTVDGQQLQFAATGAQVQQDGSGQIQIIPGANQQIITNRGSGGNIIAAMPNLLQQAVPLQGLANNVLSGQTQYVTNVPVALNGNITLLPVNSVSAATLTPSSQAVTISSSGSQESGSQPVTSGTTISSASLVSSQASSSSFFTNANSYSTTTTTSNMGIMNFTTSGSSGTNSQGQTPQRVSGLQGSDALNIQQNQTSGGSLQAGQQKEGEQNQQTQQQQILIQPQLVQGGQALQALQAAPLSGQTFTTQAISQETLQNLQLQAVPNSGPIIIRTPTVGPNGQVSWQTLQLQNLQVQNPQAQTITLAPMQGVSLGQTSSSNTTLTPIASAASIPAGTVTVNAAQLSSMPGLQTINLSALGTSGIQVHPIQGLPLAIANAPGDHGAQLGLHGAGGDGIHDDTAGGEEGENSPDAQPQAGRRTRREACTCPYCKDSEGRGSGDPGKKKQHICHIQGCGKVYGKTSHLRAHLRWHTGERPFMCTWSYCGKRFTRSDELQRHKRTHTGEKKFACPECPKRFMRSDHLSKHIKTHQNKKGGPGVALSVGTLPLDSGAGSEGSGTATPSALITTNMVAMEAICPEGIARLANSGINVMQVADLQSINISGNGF
Chain of Signal transducer and activator of transcription 3 (Homo sapiens) (P40763 whole entry, looked up): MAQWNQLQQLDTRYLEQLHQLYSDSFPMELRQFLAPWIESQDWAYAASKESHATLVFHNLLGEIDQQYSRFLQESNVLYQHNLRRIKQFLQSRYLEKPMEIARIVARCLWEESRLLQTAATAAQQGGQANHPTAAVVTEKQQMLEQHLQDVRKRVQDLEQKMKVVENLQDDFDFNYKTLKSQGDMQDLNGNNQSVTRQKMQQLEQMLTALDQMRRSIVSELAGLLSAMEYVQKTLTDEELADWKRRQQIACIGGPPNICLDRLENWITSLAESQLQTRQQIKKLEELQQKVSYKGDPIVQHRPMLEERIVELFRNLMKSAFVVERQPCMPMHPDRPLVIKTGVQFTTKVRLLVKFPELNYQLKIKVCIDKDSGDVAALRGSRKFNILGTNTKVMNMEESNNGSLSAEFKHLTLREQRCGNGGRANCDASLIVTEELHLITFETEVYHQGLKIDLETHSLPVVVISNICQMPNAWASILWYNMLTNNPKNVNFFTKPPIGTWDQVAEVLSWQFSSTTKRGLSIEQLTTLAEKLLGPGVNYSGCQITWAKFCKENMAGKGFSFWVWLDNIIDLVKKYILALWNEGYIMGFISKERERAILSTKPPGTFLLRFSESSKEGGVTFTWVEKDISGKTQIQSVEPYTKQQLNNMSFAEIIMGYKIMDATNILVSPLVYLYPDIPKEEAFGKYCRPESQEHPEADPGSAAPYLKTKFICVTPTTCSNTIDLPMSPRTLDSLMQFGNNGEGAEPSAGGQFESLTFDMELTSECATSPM
Chain of Hepatocyte nuclear factor 3-beta (Homo sapiens) (Q9Y261 whole entry, looked up): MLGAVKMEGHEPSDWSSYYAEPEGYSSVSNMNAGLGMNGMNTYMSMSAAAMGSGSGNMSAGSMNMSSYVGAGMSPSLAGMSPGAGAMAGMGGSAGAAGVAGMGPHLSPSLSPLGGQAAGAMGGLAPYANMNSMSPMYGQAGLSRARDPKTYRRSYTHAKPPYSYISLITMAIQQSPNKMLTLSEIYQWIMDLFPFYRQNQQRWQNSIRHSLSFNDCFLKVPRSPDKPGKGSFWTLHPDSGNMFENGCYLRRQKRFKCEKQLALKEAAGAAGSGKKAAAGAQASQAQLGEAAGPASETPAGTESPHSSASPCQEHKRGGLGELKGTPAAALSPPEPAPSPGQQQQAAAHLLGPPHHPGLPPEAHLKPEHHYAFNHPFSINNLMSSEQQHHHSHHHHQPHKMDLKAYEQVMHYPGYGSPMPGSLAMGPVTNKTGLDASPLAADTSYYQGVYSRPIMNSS
Chain of Transcription factor E2F1 (Homo sapiens) (Q01094 whole entry, looked up): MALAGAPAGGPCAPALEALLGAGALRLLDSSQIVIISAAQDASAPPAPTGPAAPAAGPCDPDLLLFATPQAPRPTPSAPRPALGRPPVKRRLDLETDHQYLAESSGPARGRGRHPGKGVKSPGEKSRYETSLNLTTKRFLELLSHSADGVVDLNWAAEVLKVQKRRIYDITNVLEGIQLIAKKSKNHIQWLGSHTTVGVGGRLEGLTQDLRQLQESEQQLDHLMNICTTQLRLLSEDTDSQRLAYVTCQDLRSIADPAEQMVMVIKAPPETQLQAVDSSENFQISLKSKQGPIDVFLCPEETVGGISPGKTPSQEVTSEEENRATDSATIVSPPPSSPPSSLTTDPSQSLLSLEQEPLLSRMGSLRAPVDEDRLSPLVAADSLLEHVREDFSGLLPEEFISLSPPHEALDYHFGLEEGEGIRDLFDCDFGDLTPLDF

CNC(=O)Oc1cc(C)c(SC)c(C)c1
outcome [1]: inactive
outcome [2]: inactive
outcome [3]: inactive
outcome [4]: inactive
outcome [5]: inactive
outcome [6]: inactive
outcome [7]: inactive
outcome [8]: inactive
outcome [9]: inactive
outcome [10]: inactive
outcome [11]: inactive
outcome [12]: inactive
AC50 [13]: 26.7 µM (active)
AC50 [14]: 27.1 µM (active)
outcome [15]: inactive
outcome [16]: inactive
outcome [17]: inactive
outcome [18]: inactive
outcome [19]: inactive
outcome [20]: inactive

CCC(C)c1cc(C(C)(C)C)cc(-n2nc3ccccc3n2)c1O (stereo not given)
outcome [1]: inactive
AC50 [2]: 19.3 µM (active)
outcome [3]: inactive
outcome [4]: inactive
outcome [5]: inactive
outcome [6]: inactive
outcome [7]: inactive
outcome [8]: inactive
outcome [9]: inactive
outcome [10]: inactive
outcome [11]: inactive
outcome [12]: inactive
AC50 [13]: 4.36 µM (active)
outcome [14]: inactive
outcome [15]: inactive
outcome [16]: inactive
outcome [17]: inactive
outcome [18]: inactive
outcome [19]: inactive
outcome [20]: inactive

CCOC(=O)COc1ccc(Cl)cc1Cl
outcome [1]: inactive
outcome [2]: inactive
outcome [3]: inactive
outcome [4]: inactive
outcome [5]: inactive
outcome [6]: inactive
outcome [7]: inactive
outcome [8]: inactive
outcome [9]: inactive
outcome [10]: inactive
outcome [11]: inactive
outcome [12]: inactive
outcome [13]: inactive
outcome [14]: inactive
outcome [15]: inactive
outcome [16]: inactive
outcome [17]: inactive
outcome [18]: inactive
outcome [19]: inactive
outcome [20]: inactive

C=Cc1cccc(CCl)c1
outcome [1]: inactive
outcome [2]: inactive
outcome [3]: inactive
outcome [4]: inactive
outcome [5]: inactive
outcome [6]: inactive
outcome [7]: inactive
AC50 [8]: 100 µM (active)
outcome [9]: inactive
outcome [10]: inactive
outcome [11]: inactive
outcome [12]: inactive
AC50 [13]: 46.2 µM (active)
outcome [14]: inactive
AC50 [15]: 25.5 µM (active)
outcome [16]: inactive
outcome [17]: inactive
outcome [18]: inactive
outcome [19]: inactive
outcome [20]: inactive

CN1C[C@H](C(=O)N[C@]2(C)O[C@@]3(O)[C@@H]4CCCN4C(=O)[C@H](Cc4ccccc4)N3C2=O)C=C2c3cccc4[nH]cc(c34)C[C@H]21
outcome [1]: inactive
outcome [2]: inactive
outcome [3]: inactive
outcome [4]: inactive
outcome [5]: inactive
outcome [6]: inactive
outcome [7]: inactive
outcome [8]: inactive
outcome [9]: inactive
outcome [10]: inactive
outcome [11]: inactive
outcome [12]: inactive
AC50 [13]: 0.445 µM (active)
outcome [14]: inactive
outcome [15]: inactive
AC50 [16]: 16.4 µM (active)
outcome [17]: inactive
outcome [18]: inactive
AC50 [19]: 94.2 µM (active)
outcome [20]: inactive

O=[N+]([O-])O
outcome [1]: inactive
outcome [2]: inactive
outcome [3]: inactive
outcome [4]: inactive
outcome [5]: inactive
outcome [6]: inactive
outcome [7]: inactive
outcome [8]: inactive
outcome [9]: inactive
outcome [10]: inactive
outcome [11]: inactive
outcome [12]: inactive
outcome [13]: inactive
outcome [14]: inactive
outcome [15]: inactive
outcome [16]: inactive
outcome [17]: inactive
outcome [18]: inactive
outcome [19]: inactive
outcome [20]: inactive

O=C(O)c1cc[c]([Hg][Cl])cc1
outcome [1]: inactive
outcome [2]: inactive
outcome [3]: inactive
outcome [4]: inactive
outcome [5]: inactive
outcome [6]: inactive
outcome [7]: inactive
outcome [8]: inactive
outcome [9]: inactive
outcome [10]: inactive
outcome [11]: inactive
outcome [12]: inactive
outcome [13]: inactive
outcome [14]: inactive
AC50 [15]: 11.1 µM (active)
outcome [16]: inactive
outcome [17]: inactive
outcome [18]: inactive
outcome [19]: inactive
outcome [20]: inactive
